The record followed here is PubChem BioAssay (NCATS).

Inconclusive results are not listed. Where a call stands in place of a potency, no number is given. Unmarked numbers belong to inactive results. Active and inactive are the calls of the source. The call rests on the fitted dose curve; in most records, active means well fitted curve in the direction sought with a large enough effect; inconclusive means small, poorly fitted or top-dose-only effect, or another doubt; inactive means no such curve, though single readings can be large; an effect the other way counts as inactive or inconclusive.

Experiment [1] has as its system Zika virus NS2B-NS3 protease (unlinked). The experiment in a line: Optimization of GU AMC qHTS for Zika virus inhibitors: Unlinked NS2B-NS3 protease assay (AID 1347151). Further: nearly all actives have a fitted effect of over 80% in size. Further: potency means the concentration at half of the fitted maximal effect. Conditions: recombinant ZIKV NS2B-NS3 protease, fluorogenic AMC substrate; series mostly up to 52.5 µM. The method, boiled down: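 In this qHTS, compounds acted on 25 nM unlinked Zika NS2B–NS3 in pH 8.0 Tris/Tween buffer. Cleavage of an AMC peptide ran 15 min at room temperature, to about 20% conversion.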
In general terms: Quantitative high-throughput screening tests each substance at several concentrations.

Experiment [2] concerns Zika virus NS2B-NS3 protease. The experiment in a line: Primary screen GU AMC qHTS for Zika virus inhibitors (AID 1347154). Further: nearly all actives have a fitted effect of over 70% in size. The note with it: Zika NS2B-NS3 unlinked protease, AMC fluorogenic substrate; series mostly up to 54.1 µM. The method, boiled down:
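Unlinked Zika NS2B hydrophilic domain–NS3 protease complex at 25 nM in 10 mM Tris-HCl pH 8.0, 0.01% Tween 20, with an AMC peptide substrate. Fluorescence change (340/450 nm) over 15 min at room temperature, normalized to controls, fitted to 4-parameter Hill.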

For `c1cnc(N2CCN(Cc3ccc4c(c3)OCO4)CC2)nc1`, the Potency entry in experiment [1] is “inactive”.
`C[N+](C)(C)CCCCCCCCCC[N+](C)(C)C`: the Potency entry in experiment [1] is “inactive”. Further, the result in experiment [2] was inactive.
For the molecule `CN1CCN(CC(=O)N2c3ccccc3C(=O)Nc3cccnc32)CC1`, in experiment [1], the Potency entry is “inactive”. For the same molecule, the molecule was called inactive in experiment [2].
As for `CCN(CC)CCCN(c1ccccc1)C1Cc2ccccc2C1`, the Potency result in experiment [1] is “inactive”. In addition, the result in experiment [2] was inactive.
For `C[N+](C)(C)CCOC(=O)CCC(=O)OCC[N+](C)(C)C`, the Potency result in experiment [1] was “inactive”. In experiment [2], the molecule was classed as inactive.
Consider `O=C1CC2(CCCC2)CC(=O)N1CCCCN1CCN(c2ncccn2)CC1`, for which the Potency entry in experiment [1] is “inactive”.
Consider `CN(C)CCCN1c2ccccc2Sc2ccc(C(F)(F)F)cc21`, for which the Potency result in experiment [1] was “inactive”. Also, the result in experiment [2] was inactive.
`CCNC(=O)N1CCN(CCCC(c2ccc(F)cc2)c2ccc(F)cc2)CC1`: the Potency entry in experiment [1] was “inactive”. Besides, the call in experiment [2] was inactive.
`CCn1cc(C(=O)O)c(=O)c2cc3c(cc21)OCO3`: in experiment [1], the Potency was 23.8 µM (active). For the same molecule, the result in experiment [2] was inactive.
On to `COc1cc2c(cc1OC)-c1cc(=Nc3c(C)cc(C)cc3C)n(C)c(=O)n1CC2`, for which the result in experiment [2] was inactive.
In the case of `Cc1ccc(=O)n(-c2ccccc2)c1`, the Potency in experiment [1] is 26.7 µM (active). Also, in experiment [2], the molecule was called inactive.
`Cc1scc2c1N(C(=O)CN1CCN(C)CC1)c1ccccc1NC2=O`: the Potency result in experiment [1] was “inactive”. In addition, the outcome in experiment [2] was inactive.
`CCCCOCCOCCOCc1cc2c(cc1CCC)OCO2`: the result in experiment [2] was inactive.
As to `CCCCNc1ccc(C(=O)OCCN(C)C)cc1`, in experiment [1], the Potency entry is “inactive”. For the same molecule, in experiment [2], the molecule was classed as inactive.
On to `CC(C)NCC(O)c1cc(O)cc(O)c1` (stereo unspecified), for which the Potency result in experiment [1] was “inactive”.
For the molecule `O=C(O)CN(CCOCCOCCN(CC(=O)O)CC(=O)O)CC(=O)O`, the Potency entry in experiment [1] is “inactive”. Also, in experiment [2], the activity change, negative = inhibition is -0.967% [at 0.59 µM].
In the case of `Cc1ccc(S(=O)(=O)NC(=O)NN2CCCCCC2)cc1`, the Potency result in experiment [1] was “inactive”. The molecule was classed as inactive in experiment [2].
As for `CC(=O)[C@]1(O)Cc2c(O)c3c(c(O)c2[C@@H](O[C@H]2C[C@H](N)[C@H](O)[C@H](C)O2)C1)C(=O)c1ccccc1C3=O`, the Potency result in experiment [1] is “inactive”. For the same molecule, the result in experiment [2] was inactive.
Turning to `CCc1c(C)[nH]c2c1C(=O)C(CN1CCOCC1)CC2` (stereo unspecified), the Potency entry in experiment [1] is “inactive”. For the same molecule, the result in experiment [2] was inactive.
Regarding `OCCN1CCN(CCCN2c3ccccc3C=Cc3ccccc32)CC1`, the Potency result in experiment [1] is “inactive”. For the same molecule, the call in experiment [2] was inactive.
On to `CCn1nc(C(=O)O)c(=O)c2cc3c(cc21)OCO3`, for which the call in experiment [2] was inactive.
